Hits are enriched below; roughly 3.1% of the tested compounds scored in any of these assays.
TSHR antag = Antagonists of the Thyroid Stimulating Hormone Receptor: HTS campaign; Thyrotropin receptor (Homo sapiens), P16473; TSHR-expressing cells, TSH-stimulated cAMP HTRF, 2 h; hits give low values; activity change, negative = inhibition, % at 11.5 µM; 0.2% of 330,000 active; AID 504810, 2011;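 active = activity change below a set negative limit, meaning inhibition stronger than a set level, cut at about -70% in these data; inconclusive = activity change between two set negative limits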
Target sequence (P16473 whole entry, looked up): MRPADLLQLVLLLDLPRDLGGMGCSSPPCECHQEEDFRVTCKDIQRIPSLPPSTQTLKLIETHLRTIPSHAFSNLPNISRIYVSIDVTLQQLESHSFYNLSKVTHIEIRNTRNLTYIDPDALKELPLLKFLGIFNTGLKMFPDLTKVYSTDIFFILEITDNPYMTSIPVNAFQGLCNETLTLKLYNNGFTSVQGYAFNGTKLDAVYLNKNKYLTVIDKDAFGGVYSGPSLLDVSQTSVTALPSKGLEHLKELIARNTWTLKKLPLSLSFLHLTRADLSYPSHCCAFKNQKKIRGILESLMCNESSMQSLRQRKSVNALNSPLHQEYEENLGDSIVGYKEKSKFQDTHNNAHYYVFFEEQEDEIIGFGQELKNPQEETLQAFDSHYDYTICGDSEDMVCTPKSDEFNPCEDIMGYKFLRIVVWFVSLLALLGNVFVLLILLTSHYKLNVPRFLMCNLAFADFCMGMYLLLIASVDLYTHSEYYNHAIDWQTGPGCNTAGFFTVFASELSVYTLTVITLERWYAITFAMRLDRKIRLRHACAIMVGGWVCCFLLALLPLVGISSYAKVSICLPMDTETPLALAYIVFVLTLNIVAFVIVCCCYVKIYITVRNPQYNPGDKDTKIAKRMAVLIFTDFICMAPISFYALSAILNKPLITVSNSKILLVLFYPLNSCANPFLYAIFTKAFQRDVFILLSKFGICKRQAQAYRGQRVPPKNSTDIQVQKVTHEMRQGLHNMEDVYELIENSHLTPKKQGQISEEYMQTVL
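Competitive HTRF cAMP read-out (cryptate anti-cAMP antibody, cAMP-d2; 30 min, room temperature) in freshly harvested TSHR cells. Compounds added before TSH at EC80 (4nM final), followed by 2 hours' incubation at 37 deg C.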
PTAP TSG101 blk = qHTS Assay for Iinhibitors of HIV-1 Budding by Blocking the Interaction of PTAP/TSG101; Fluorescence polarization, FITC-PTAP peptide / Tsg101 binding; 340,000 tested, under 10 active; Tumor susceptibility gene 101 protein (Homo sapiens), Q99816; AID 493005, 2010; Potency, µM (series often up to 115 µM), hits mostly inhibitors; active = well fitted inhibition curve with a large enough effect in the main read-out, with a control signal flat, not every such curve was filed as active; inconclusive = small, poorly fitted or top-dose-only effect, or effect the other way, or a change in a side signal; inactive = no such curve, though single readings can be large or run the other way
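Fluorescence anisotropy tracks displacement of a FITC-tagged PTAP peptide (50 nM) from the Tsg101 binding domain (10 uM), following a 20 min room-temperature incubation at pH 7.5.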
PLK1 PBD block = qHTS for Inhibitors of PLK1-PDB (polo-like kinase 1 - polo-box domain): Primary Screen | AID 720504, 2013 | Potency, µM, actives largely listed as inhibitors | Plk1 PBD binding of FITC phosphopeptide, fluorescence polarization | 2.8% of 360,000 active | Serine/threonine-protein kinase PLK1 (Homo sapiens), P53350; note: series mostly up to about 57 µM; nearly all actives have a fitted effect of over 65% in size
VDR inhibitor = Inhibitors of the vitamin D receptor (VDR): qHTS; 0.93% of 400,000 active; AID 504847, 2011; Potency, µM, most hits filed as inhibitors; VDR-SRC2-3 peptide fluorescence polarization, 2 h
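Fluorescence polarization assay measuring small-molecule disruption of VDR binding to the coregulator peptide SRC2-3. Compounds were pin-transferred (23 nl) into the reagent mix and incubated 2 h at room temperature before reading.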
uPA generation = qHTS for Inhibitors of Cell Surface uPA Generation. cell surface uPA generation assay, qHTS. Potency, µM (titrated, usually from 38.3 µM), usual class: inhibitors. 0.31% of 330,000 active. AID 540303, 2011; active = well fitted inhibition curve with a large enough effect; inconclusive = small, poorly fitted or top-dose-only effect; inactive = no such curve, though single readings can be large or run the other way; tested in mouse RAW 264.7 cells; note: nearly all actives have a fitted effect of over 55% in size
Each line names hits and unclear results; the compound was inactive in the other large screens. Unless noted, calls come from the whole dose curve; as a rule, active = well fitted curve in the direction sought with a large enough effect; inconclusive = small, poorly fitted or top-dose-only effect, or another doubt; inactive = no such curve, though single readings can be large; an effect the other way counts as inactive or inconclusive.

O=C(Nc1ccccc1C(=O)OCc1cc(=O)n2nc(C3CC3)sc2n1)c1ccc(Cl)cc1	none (no result: TSHR antag, PTAP TSG101 blk, PLK1 PBD block, uPA generation)
Cc1nnc(NC(=O)C2c3ccccc3Oc3ccccc32)s1	PLK1 PBD block 21µM, VDR inhibitor inconclusive
CCOc1ncccc1C(=O)N1CCN(c2cc(Cl)ccc2C)CC1	PLK1 PBD block 21µM
Cn1nc(C(F)(F)F)c(-c2ccc(F)cc2)c1NC(=O)Nc1ccc(F)cc1	none
Cc1ccc(/C(C#N)=C\c2ccc(N3CCOCC3)o2)cc1	VDR inhibitor inconclusive, uPA generation inconclusive
O=C(CN1C(=O)COc2ccc(S(=O)(=O)N3CCCCCC3)cc21)NCc1ccc(Cl)cc1	none (no result: TSHR antag, PTAP TSG101 blk, PLK1 PBD block, uPA generation)
O=C1O/C(=C/Br)CCC1c1cccc2ccccc12 (centres undefined)	VDR inhibitor 17.8µM (no result: PTAP TSG101 blk, PLK1 PBD block, uPA generation)
Cc1ccc(-c2nc(=Nc3ccccc3)sn2-c2ccccc2)cc1	none (no result: TSHR antag, PTAP TSG101 blk, PLK1 PBD block, uPA generation)
CCN(CC)S(=O)(=O)c1ccc(C)c(NC(=S)N2CCN(c3ccccn3)CC2)c1	PLK1 PBD block 30µM
S=C(Nc1ccc2c(c1)OCO2)N1CCN(Cc2ccco2)CC1	uPA generation 4.47µM
C=C(C)[C@@H]1CCC2(C(=O)O)CC[C@]3(C)[C@H](CC[C@@H]4[C@@]5(C)CCC(=O)C(C)(C)[C@@H]5CC[C@]43C)[C@@H]12 (some centres undefined)	PLK1 PBD block 13µM
C/C(=N\NC(N)=S)C1=CCC2C3CC[C@H]4CC(O)CC[C@]4(C)C3CC[C@]12C (some centres undefined)	PLK1 PBD block 17µM, VDR inhibitor inconclusive, uPA generation inconclusive
CCC(=O)Nc1ccc(OCc2nc3ccccc3s2)cc1	PLK1 PBD block 17µM, VDR inhibitor inconclusive
CCN(CC)S(=O)(=O)c1ccc2c(c1)N(CC(=O)Nc1c(C)cc(C)cc1C)C(=O)CS2	none (no result: TSHR antag, PTAP TSG101 blk, PLK1 PBD block, uPA generation)
Cc1oc2c(c(C)cc3oc(=O)c(CC(=O)NCCc4ccccc4F)c(C)c32)c1C	none (no result: TSHR antag, PTAP TSG101 blk, PLK1 PBD block, uPA generation)
Cc1ccc(S(=O)(=O)N(C)[C@H]2C[C@H]3c4[nH]c5ccccc5c4CCN3C[C@H]2[C@H](C)O)cc1	none (no result: TSHR antag, PTAP TSG101 blk, VDR inhibitor, uPA generation)
COc1ccc(C(=S)N2CCN(C)CC2)cc1	PLK1 PBD block 26.7µM
COc1ccccc1CN1CCC2(CCNCC2)CC1	none (no result: TSHR antag, PTAP TSG101 blk, PLK1 PBD block, uPA generation)
COc1cccc(/C=C/C(=O)c2ccc(NC3=NCCCS3)cc2)c1	VDR inhibitor inconclusive
CC1CCN(C(=O)CCc2nnc3ccc(N4CCC5(CC4)OCCO5)nn23)CC1	none
O=c1oc2ccccc2c(NC2CCCCC2)c1NS(=O)(=O)c1ccc(F)cc1	PLK1 PBD block 3.36µM, VDR inhibitor inconclusive, uPA generation inconclusive
Cc1nnc(NC(=O)c2ccc(F)c(S(=O)(=O)N3CCOCC3)c2)s1	none
CCC1Sc2ccc(S(=O)(=O)CCC(=O)NCc3ccc(C)o3)cc2NC1=O (centres undefined)	PLK1 PBD block inconclusive
CC(C)CN1C(=O)C(=O)N(CC(=O)NCCCc2ccccc2)C1=O	none (no result: TSHR antag, PTAP TSG101 blk, VDR inhibitor, uPA generation)
Cc1ccc(S(=O)(=O)N2CCN(c3ccccc3)CC2)cc1C(N)=O	none
CC(=O)Nc1cc(-c2ccccc2)cn2c(-c3ccc(F)c(Cl)c3)cnc12	none (no result: TSHR antag, PTAP TSG101 blk, VDR inhibitor, uPA generation)
Cc1cccc(C(=O)Nc2cccc(NC(=O)c3ccccc3)c2)c1	none
Cc1cc(C)c(NC(=O)C2CCCO2)c(C)c1NC(=O)C1CCCO1 (centres undefined)	none
COc1ccc(C(=O)Nn2c(CCC(=O)O)ccc2-c2ccc(C)cc2)cc1OC	PLK1 PBD block 21.2µM
Cn1c(SCC(=O)NCc2cccs2)nnc1-c1ccc(O)cc1	PLK1 PBD block 23.8µM, VDR inhibitor inconclusive
CCOC(=O)C1=C(CC)Nc2ccccc2N/C1=N\S(=O)(=O)c1cc(Br)ccc1Br	PLK1 PBD block 21µM
O=[N+]([O-])c1cccc(-c2nc(-c3ccncc3)no2)c1	none
CCOC(=O)Cc1csc(NC(=O)NC2(C(F)(F)F)Oc3ccccc3O2)n1	PLK1 PBD block 12µM, VDR inhibitor inconclusive (no result: TSHR antag)
NS(=O)(=O)c1ccc(NC(=S)N2CCC(Cc3ccccc3)CC2)cc1	PLK1 PBD block 13µM, VDR inhibitor inconclusive
Cc1ccc(C)c(N2CCN(c3nc4c(S(=O)(=O)c5ccccc5)nnn4c4ccc(Cl)cc34)CC2)c1	none (no result: TSHR antag, PTAP TSG101 blk, PLK1 PBD block, uPA generation)
CCOc1ccccc1NC(=O)Cn1c(=O)n(C(C)C)c(=O)c2oc3ccccc3c21	none (no result: TSHR antag, PTAP TSG101 blk, PLK1 PBD block, uPA generation)
O=C(Cc1ccccc1)NNC(=O)c1ccc(NC(=O)c2ccccc2)cc1	none
Cc1ccc(S(=O)(=O)N2CCN(C(=O)/C=C/c3ccco3)CC2)cc1	none
Cc1ccc(NS(=O)(=O)N(C)C)cc1	none
Cc1ccc(C)c(/C=C/C(=O)c2ccccc(=O)c2O)c1	PLK1 PBD block inconclusive, VDR inhibitor 44.7µM
O=C(/C=C/c1ccc([N+](=O)[O-])cc1)OCC(=O)c1ccc[nH]1	none (no result: TSHR antag)
Cc1cccc(N(C)C(CNS(=O)(=O)c2ccccc2)c2ccccc2)c1 (centres undefined)	none (no result: TSHR antag, PTAP TSG101 blk, PLK1 PBD block, uPA generation)
Fc1ccccc1Nc1nc(Cl)nc(Cl)n1	PLK1 PBD block 19µM, VDR inhibitor 71µM
O=C(c1ccccc1F)N1CCN(Cc2ccc3c(c2)OCO3)CC1	none
CCOC(=O)c1[nH]c2c(c1C)C(=O)CC(c1ccc(F)cc1)C2 (centres undefined)	uPA generation 1.26µM
O=C(CCc1ccccc1)Nc1ccccc1OC(=O)c1ccccc1	none (no result: TSHR antag)
O=c1[nH]cnc2c1ccn2C1OC(CO)C(O)C1O (centres undefined)	uPA generation 3.98µM (no result: TSHR antag)
CC(=C\c1ccccc1)/C=C1/SC(=S)N(CCCC(=O)O)C1=O	PLK1 PBD block inconclusive, VDR inhibitor 79µM
CCOc1cc(/C=N/NC(=O)c2ccccc2-n2cccc2)ccc1O	uPA generation 11µM
COc1ccccc1CNC(=O)C1CCN(S(=O)(=O)c2cn(C)cn2)CC1	none (no result: TSHR antag, PTAP TSG101 blk, PLK1 PBD block, uPA generation)
O=C(Nc1ccccc1F)c1ccc2c(Cl)c3c(nc2c1)CCC3	none (no result: TSHR antag, PTAP TSG101 blk, PLK1 PBD block, uPA generation)
O=C(/C=C/c1ccc(O)c(O)c1)c1ccccc1O	none
COc1cccc(CNC(=O)Cn2ccc3cc(S(=O)(=O)N4CCC(C)CC4)ccc32)c1	PLK1 PBD block 9.5µM, VDR inhibitor inconclusive
CCOC(=O)c1c(NC(=O)CSc2cn(CCNC(=O)c3ccccc3OC)c3ccccc23)sc2c1CCC2	none (no result: TSHR antag, PTAP TSG101 blk, PLK1 PBD block, uPA generation)
CN1CCN(NC(=O)c2cc(-c3cccc(Cl)c3)nc3ccccc23)CC1	none

High-throughput results: PubChem BioAssay, National Center for Advancing Translational Sciences (NCATS)
